Data on 40 compounds can be found in PubChem BioAssay (NCI).

About 83,000 compounds went through this panel and 20% of them were active in at least one assay; those are over-represented in the sample as a whole.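 A percent growth of 40 corresponds to 60% growth inhibition; 0 means no net growth; -100 means all cells died. Active threshold: below 10.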 Unmarked numbers belong to inactive results. The source made the active and inactive calls.

For the first experiment, the system named is HOP-62 NSCLC. The experiment can be described thus: NCI-60 one-dose screen, 48 h (100 = growth as untreated, 0 = no growth, -100 = all killed). To be noted: 10 µM unless noted.
With `COc1ccc(-c2nnc(SCC(=O)Nc3ccc(C(=O)/C=C/c4cc(OC)c(OC)c(OC)c4)cc3)n2-c2ccccc2)cc1OC`, the growth was -31.4% [100 µM] (active).

In the case of `COc1ccc2cn3c4ccc(O)cc4[nH]c(=O)c3c2c1`, the growth is 25.8%.

As to `COc1ccc(/C=N/c2cc(C(C)(C)C)nn2-c2ccccc2)cc1`, the growth is 111%.

Take `CCCCCCCCCCC1OC(C)CC(C)O1` (stereo not given): the growth was 99.8%.

As for `S=C(N/N=C/c1cc(Cl)cc(Cl)c1)NC12CC3CC(CC(C3)C1)C2`, the growth was 78.2%.

In the case of `CCOC1=C(Cl)C(=O)C(OCC)=C(Cl)C1=O`, the growth is 97.6%.

Regarding `COC(=O)/C=C1/CCCCC1(C)C(=O)OC` (stereo not given), the growth is 105%.

Consider `CCCCCCCCCCC(C[N+](C)(C)C/C=C/c1ccccc1)C(O)c1ccccc1` (stereo not given), for which the growth is -30.3% (active).

As to `C=CC1CN2CCC1CC2C(O)c1ccnc2ccc(OC)cc12` (stereo not given), the growth is 79.8%.

With `CC(=O)c1ccc2c(c1)c1ccccc1n2C`, the growth is 83.2%.

With `CC(=O)Nc1nc(C)c(C(=O)NNS(=O)(=O)c2ccccc2)s1`, the growth was -98.9% (active).

`Cc1cc2cn3c4ccc(O)cc4nc(N)c3c2cc1C`: the growth is 13.6%.

With `COc1cc(-c2nn(-c3ccc(NC(=O)Nc4ccc(Cl)c(Cl)c4)cc3)cc2-c2ccncc2)ccc1Cl`, the growth is 47.5%.

As to `CCOC(=O)c1sc(NS(=O)(=O)c2ccccc2)nc1C`, the growth was -99.5% (active).

`Clc1ccc(I)c2ccccc12`: the growth is 103%.

With `N#Cc1c2cccnc2c2nnc3cc(Cl)c(Cl)cc3n12`, the growth was 26.1%.

Take `COc1ccc(C(=O)NCCNc2nccc(-c3c(-c4ccc(F)cc4)nc4sccn34)n2)cc1`: the growth was 64.8%.

Regarding `CC(O)CN(CC(C)O)N(CC(C)O)CC(C)O` (stereo not given), the growth is 101%.

For `O=C(Nc1ccc(-n2cc(-c3ccncc3)c(-c3ccc(Cl)c(O)c3)n2)cc1)c1cc(C(F)(F)F)cc(C(F)(F)F)c1`, the growth is 53.9%.

Regarding `COc1cc(-c2nn(-c3ccc(NC(=O)c4cc(Cl)cc(Cl)c4)cc3)cc2-c2ccncc2)ccc1Cl`, the growth was 56.9%.

As to `CCCCCCC(C)N(CC(C)(C)O)C(=O)c1ccc([N+](=O)[O-])cc1` (stereo not given), the growth is 87.3%.

On to `COc1cc(-c2nn(-c3ccc(NC(=O)c4ccc(Cl)c(Cl)c4)cc3)cc2-c2ccncc2)ccc1Cl`, for which the growth was 52.7%.

Turning to `COC(=O)[C@@H]1[C@H](O)[C@H](C)[C@H](O)[C@H](C)/C=C\C=C(C)C(=O)Nc2c(C)c(OC(C)=O)c3c(c2O)C(=O)C(C)=C2OCOC(=C23)C(C)=C[C@@](C)(O)[C@H](O)[C@@H](C)[C@H]1OC(C)=O`, the growth was -100% (active).

As for `C/C(=C\c1ccc2ccccc2c1)[N+](=O)[O-]`, the growth was 98.7%.

In the case of `Cc1cc2cn3c4ccc(O)cc4[nH]c(=O)c3c2cc1C`, the growth is 11.7%.

With `COc1ccc(C(=O)N2N=C(c3ccc(Br)cc3)CC2c2cn(-c3ccccc3)nc2-c2ccccc2)cc1` (stereo not given), the growth is 22.6%.

With `O=CN/N=C/c1ccc(Cl)c([N+](=O)[O-])c1`, the growth was 20.8%.

With `O=C1CCNC1`, the growth is 108%.

For the compound `O=c1[nH]c2cc(O)ccc2n2cc3c(F)cccc3c12`, the growth is 21.1%.

Regarding `O=C(CCC(=O)N(CCO)CCO)N(CCO)CCO`, the growth is 102%.

With `O=C(CCl)NC1c2ccccc2Oc2ccccc21`, the growth was 75.5%.

As to `CC(=O)N1CCN(CCNC(=O)n2cc(-c3ccncc3)c(-c3cc(O)cc(Cl)c3)n2)CC1`, the growth is 94.2%.

As for `CC(C)OCC1CO1` (stereo not given), the growth was 102%.

On to `Oc1ccc(Br)cc1/C=N/NC(=S)NC12CC3CC(CC(C3)C1)C2`, for which the growth was 16.1%.

With `CC(=O)N1CCN(CCNC(=O)n2cc(-c3ccncc3)c(-c3ccc(O)c(Cl)c3)n2)CC1`, the growth is 106%.

Take `CCOC(=O)/C(C#N)=C(/CC)OCC`: the growth is 104%.

In the case of `O=C1Nc2c(c(=O)n(-c3ccccc3)c3ccccc23)C(c2ccc(Cl)cc2)N1` (stereo not given), the growth was 84.2%.

Take `N=C(c1ccccc1)N(Cc1ccccc1)Cc1ccccc1`: the growth was 97.1%.

Take `COc1cccc(NC(=O)NCCNc2nccc(-c3c(-c4ccc(F)cc4)nc4sccn34)n2)c1`: the growth was 99.4%.

Consider `Cc1ccc(NC(=O)CCl)cc1Cl`, for which the growth is 98.9%.

In another experiment the test system is NCI-H460 lung. The experiment is described as above. To be noted: 10 µM unless noted.
On to `COc1ccc(-c2nnc(SCC(=O)Nc3ccc(C(=O)/C=C/c4cc(OC)c(OC)c(OC)c4)cc3)n2-c2ccccc2)cc1OC`, for which the growth was 11% [100 µM].

As to `COc1ccc2cn3c4ccc(O)cc4[nH]c(=O)c3c2c1`, the growth was -48.7% (active).

With `COc1ccc(/C=N/c2cc(C(C)(C)C)nn2-c2ccccc2)cc1`, the growth is 97.1%.

`CCCCCCCCCCC1OC(C)CC(C)O1` (stereo not given): the growth was 106%.

Turning to `S=C(N/N=C/c1cc(Cl)cc(Cl)c1)NC12CC3CC(CC(C3)C1)C2`, the growth is 34.4%.

For `CCOC1=C(Cl)C(=O)C(OCC)=C(Cl)C1=O`, the growth is 109%.

Regarding `COC(=O)/C=C1/CCCCC1(C)C(=O)OC` (stereo not given), the growth is 107%.

Take `CCCCCCCCCCC(C[N+](C)(C)C/C=C/c1ccccc1)C(O)c1ccccc1` (stereo not given): the growth was 5.75% (active).

Turning to `C=CC1CN2CCC1CC2C(O)c1ccnc2ccc(OC)cc12` (stereo not given), the growth was 98.5%.

Take `CC(=O)c1ccc2c(c1)c1ccccc1n2C`: the growth was 98.5%.

Regarding `CC(=O)Nc1nc(C)c(C(=O)NNS(=O)(=O)c2ccccc2)s1`, the growth is 110%.

Consider `Cc1cc2cn3c4ccc(O)cc4nc(N)c3c2cc1C`, for which the growth is -36.1% (active).

On to `COc1cc(-c2nn(-c3ccc(NC(=O)Nc4ccc(Cl)c(Cl)c4)cc3)cc2-c2ccncc2)ccc1Cl`, for which the growth is 7.14% (active).

Regarding `CCOC(=O)c1sc(NS(=O)(=O)c2ccccc2)nc1C`, the growth is 109%.

On to `Clc1ccc(I)c2ccccc12`, for which the growth is 112%.

Take `N#Cc1c2cccnc2c2nnc3cc(Cl)c(Cl)cc3n12`: the growth was 34.2%.

For `COc1ccc(C(=O)NCCNc2nccc(-c3c(-c4ccc(F)cc4)nc4sccn34)n2)cc1`, the growth was 26.1%.

With `CC(O)CN(CC(C)O)N(CC(C)O)CC(C)O` (stereo not given), the growth was 106%.

As to `O=C(Nc1ccc(-n2cc(-c3ccncc3)c(-c3ccc(Cl)c(O)c3)n2)cc1)c1cc(C(F)(F)F)cc(C(F)(F)F)c1`, the growth is 36.7%.

Turning to `COc1cc(-c2nn(-c3ccc(NC(=O)c4cc(Cl)cc(Cl)c4)cc3)cc2-c2ccncc2)ccc1Cl`, the growth was 54.8%.

Regarding `CCCCCCC(C)N(CC(C)(C)O)C(=O)c1ccc([N+](=O)[O-])cc1` (stereo not given), the growth was 105%.

On to `COc1cc(-c2nn(-c3ccc(NC(=O)c4ccc(Cl)c(Cl)c4)cc3)cc2-c2ccncc2)ccc1Cl`, for which the growth was 48.3%.

For the compound `COC(=O)[C@@H]1[C@H](O)[C@H](C)[C@H](O)[C@H](C)/C=C\C=C(C)C(=O)Nc2c(C)c(OC(C)=O)c3c(c2O)C(=O)C(C)=C2OCOC(=C23)C(C)=C[C@@](C)(O)[C@H](O)[C@@H](C)[C@H]1OC(C)=O`, the growth was 110%.

`C/C(=C\c1ccc2ccccc2c1)[N+](=O)[O-]`: the growth is 98.8%.

In the case of `Cc1cc2cn3c4ccc(O)cc4[nH]c(=O)c3c2cc1C`, the growth was -81.9% (active).

Consider `COc1ccc(C(=O)N2N=C(c3ccc(Br)cc3)CC2c2cn(-c3ccccc3)nc2-c2ccccc2)cc1` (stereo not given), for which the growth was 41.8%.

In the case of `O=CN/N=C/c1ccc(Cl)c([N+](=O)[O-])c1`, the growth was 8.54% (active).

For `O=C1CCNC1`, the growth is 109%.

In the case of `O=c1[nH]c2cc(O)ccc2n2cc3c(F)cccc3c12`, the growth was 2.7% (active).

Turning to `O=C(CCC(=O)N(CCO)CCO)N(CCO)CCO`, the growth was 116%.

As for `O=C(CCl)NC1c2ccccc2Oc2ccccc21`, the growth was 64.8%.

`CC(=O)N1CCN(CCNC(=O)n2cc(-c3ccncc3)c(-c3cc(O)cc(Cl)c3)n2)CC1`: the growth was 89%.

For `CC(C)OCC1CO1` (stereo not given), the growth was 97.7%.

For the compound `Oc1ccc(Br)cc1/C=N/NC(=S)NC12CC3CC(CC(C3)C1)C2`, the growth is 2.18% (active).

For the compound `CC(=O)N1CCN(CCNC(=O)n2cc(-c3ccncc3)c(-c3ccc(O)c(Cl)c3)n2)CC1`, the growth was 103%.

Turning to `CCOC(=O)/C(C#N)=C(/CC)OCC`, the growth was 110%.

For `O=C1Nc2c(c(=O)n(-c3ccccc3)c3ccccc23)C(c2ccc(Cl)cc2)N1` (stereo not given), the growth is 47.7%.

As for `N=C(c1ccccc1)N(Cc1ccccc1)Cc1ccccc1`, the growth was 98.3%.

With `COc1cccc(NC(=O)NCCNc2nccc(-c3c(-c4ccc(F)cc4)nc4sccn34)n2)c1`, the growth is 58.8%.

Regarding `Cc1ccc(NC(=O)CCl)cc1Cl`, the growth is 105%.
